In the supplement of paper PMC11732987, “Enantioselective OTUD7B fragment discovery through chemoproteomics screening and high-throughput optimisation” (Communications Chemistry, 2025):

Columns and labels:
Experiment in all cases: log2 ratio of Biotin-Ahx-Ub-VS probe labelling (fragment/DMSO); higher = less target engagement (more negative = stronger competition), active = hit call of the paper (q ≤ 0.05, log2 ratio ≤ -1)
Conditions in all cases: compound concentration: 200 uM; treatment time: 3 h
ALG13 = biological target: T1, ALG13 (UniProt Q9NP73)
T1 sequence (whole entry): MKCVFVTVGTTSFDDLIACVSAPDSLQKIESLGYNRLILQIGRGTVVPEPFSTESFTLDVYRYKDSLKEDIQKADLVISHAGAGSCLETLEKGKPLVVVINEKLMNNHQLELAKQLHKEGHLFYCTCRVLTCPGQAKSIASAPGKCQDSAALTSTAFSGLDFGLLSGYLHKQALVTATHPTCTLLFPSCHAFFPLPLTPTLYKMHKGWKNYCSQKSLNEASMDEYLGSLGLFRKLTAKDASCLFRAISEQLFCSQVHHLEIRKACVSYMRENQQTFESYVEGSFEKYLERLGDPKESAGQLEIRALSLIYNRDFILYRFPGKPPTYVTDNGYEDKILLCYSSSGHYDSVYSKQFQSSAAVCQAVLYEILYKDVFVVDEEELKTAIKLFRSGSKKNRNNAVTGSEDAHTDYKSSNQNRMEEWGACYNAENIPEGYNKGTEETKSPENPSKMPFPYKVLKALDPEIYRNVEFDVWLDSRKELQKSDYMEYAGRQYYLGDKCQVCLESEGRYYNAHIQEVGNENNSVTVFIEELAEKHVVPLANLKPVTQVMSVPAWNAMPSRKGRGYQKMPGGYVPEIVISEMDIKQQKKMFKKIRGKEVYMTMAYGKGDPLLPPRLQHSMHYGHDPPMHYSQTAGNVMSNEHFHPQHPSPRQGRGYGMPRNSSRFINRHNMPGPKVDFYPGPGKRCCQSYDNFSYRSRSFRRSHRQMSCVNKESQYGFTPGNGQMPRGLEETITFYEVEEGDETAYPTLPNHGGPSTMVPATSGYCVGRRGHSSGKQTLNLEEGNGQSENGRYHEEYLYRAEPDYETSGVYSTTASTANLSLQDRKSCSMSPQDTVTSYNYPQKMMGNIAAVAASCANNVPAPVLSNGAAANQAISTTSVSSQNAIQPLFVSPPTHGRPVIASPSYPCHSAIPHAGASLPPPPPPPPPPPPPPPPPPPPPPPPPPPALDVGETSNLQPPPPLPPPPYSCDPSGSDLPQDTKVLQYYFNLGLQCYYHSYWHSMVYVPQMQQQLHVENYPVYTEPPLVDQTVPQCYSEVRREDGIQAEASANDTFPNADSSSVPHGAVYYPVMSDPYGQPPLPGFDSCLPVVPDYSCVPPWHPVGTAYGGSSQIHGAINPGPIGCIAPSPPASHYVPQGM
In short: (§1)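 Fragment (200 µM) or vehicle was incubated for 3 h with triplicate HEK293T lysate samples of 495 µg, which were then treated with Biotin-Ahx-Ub-VS at 0.5 µM final for 1 h. Labelled DUBs were enriched on NeutrAvidin, digested with LysC and trypsin, and analysed by diaPASEF LC-MS/MS. Values are average log2 fragment/vehicle ratios from an unpaired t-test on global-median-normalised Spectronaut label-free quantities, using proteins with ≥2 unique peptides.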

ATXN3 = ATXN3 (UniProt P54252)
In short: as §1

BAP1 = biological target: T2, BAP1 (UniProt Q92560)
T2 sequence (whole entry): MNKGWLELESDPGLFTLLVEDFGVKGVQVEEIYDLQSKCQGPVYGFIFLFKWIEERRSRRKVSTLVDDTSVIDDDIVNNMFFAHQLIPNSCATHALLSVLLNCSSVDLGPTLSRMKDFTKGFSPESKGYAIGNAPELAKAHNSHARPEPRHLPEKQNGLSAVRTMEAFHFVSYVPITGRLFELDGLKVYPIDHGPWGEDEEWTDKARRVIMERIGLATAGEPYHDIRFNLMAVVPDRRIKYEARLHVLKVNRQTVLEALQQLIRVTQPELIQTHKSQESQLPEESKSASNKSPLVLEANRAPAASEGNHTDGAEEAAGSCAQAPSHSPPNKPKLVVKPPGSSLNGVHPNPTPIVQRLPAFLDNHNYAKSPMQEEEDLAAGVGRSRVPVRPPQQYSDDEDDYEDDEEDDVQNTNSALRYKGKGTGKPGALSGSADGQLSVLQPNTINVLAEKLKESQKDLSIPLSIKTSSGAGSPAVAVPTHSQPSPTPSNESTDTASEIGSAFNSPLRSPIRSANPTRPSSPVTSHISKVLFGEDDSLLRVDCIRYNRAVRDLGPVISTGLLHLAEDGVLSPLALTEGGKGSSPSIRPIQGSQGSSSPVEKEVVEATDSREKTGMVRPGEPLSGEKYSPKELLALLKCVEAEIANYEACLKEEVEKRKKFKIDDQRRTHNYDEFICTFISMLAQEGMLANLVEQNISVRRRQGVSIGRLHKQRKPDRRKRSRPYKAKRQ
In short: as §1

EIF3F = EIF3F (UniProt O00303)
In short: as §1

EIF3H = EIF3H (UniProt O15372)
In short: as §1

FAM105A = biological target: T3, FAM105A (UniProt Q9NUU6)
T3 sequence (whole entry): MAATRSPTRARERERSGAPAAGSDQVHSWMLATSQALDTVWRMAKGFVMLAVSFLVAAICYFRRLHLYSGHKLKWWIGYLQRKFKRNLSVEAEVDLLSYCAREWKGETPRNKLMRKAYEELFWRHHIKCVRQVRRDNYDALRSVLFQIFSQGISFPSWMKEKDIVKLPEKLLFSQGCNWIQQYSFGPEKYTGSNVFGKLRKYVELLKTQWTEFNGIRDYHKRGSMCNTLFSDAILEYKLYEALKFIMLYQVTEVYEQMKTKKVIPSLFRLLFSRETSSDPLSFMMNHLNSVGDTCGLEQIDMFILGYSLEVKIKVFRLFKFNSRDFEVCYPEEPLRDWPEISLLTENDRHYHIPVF
In short: as §1

OTUB1 = OTUB1 (UniProt Q96FW1)
In short: as §1

OTUD4 = biological target: T4, OTUD4 (UniProt Q01804)
T4 sequence (whole entry): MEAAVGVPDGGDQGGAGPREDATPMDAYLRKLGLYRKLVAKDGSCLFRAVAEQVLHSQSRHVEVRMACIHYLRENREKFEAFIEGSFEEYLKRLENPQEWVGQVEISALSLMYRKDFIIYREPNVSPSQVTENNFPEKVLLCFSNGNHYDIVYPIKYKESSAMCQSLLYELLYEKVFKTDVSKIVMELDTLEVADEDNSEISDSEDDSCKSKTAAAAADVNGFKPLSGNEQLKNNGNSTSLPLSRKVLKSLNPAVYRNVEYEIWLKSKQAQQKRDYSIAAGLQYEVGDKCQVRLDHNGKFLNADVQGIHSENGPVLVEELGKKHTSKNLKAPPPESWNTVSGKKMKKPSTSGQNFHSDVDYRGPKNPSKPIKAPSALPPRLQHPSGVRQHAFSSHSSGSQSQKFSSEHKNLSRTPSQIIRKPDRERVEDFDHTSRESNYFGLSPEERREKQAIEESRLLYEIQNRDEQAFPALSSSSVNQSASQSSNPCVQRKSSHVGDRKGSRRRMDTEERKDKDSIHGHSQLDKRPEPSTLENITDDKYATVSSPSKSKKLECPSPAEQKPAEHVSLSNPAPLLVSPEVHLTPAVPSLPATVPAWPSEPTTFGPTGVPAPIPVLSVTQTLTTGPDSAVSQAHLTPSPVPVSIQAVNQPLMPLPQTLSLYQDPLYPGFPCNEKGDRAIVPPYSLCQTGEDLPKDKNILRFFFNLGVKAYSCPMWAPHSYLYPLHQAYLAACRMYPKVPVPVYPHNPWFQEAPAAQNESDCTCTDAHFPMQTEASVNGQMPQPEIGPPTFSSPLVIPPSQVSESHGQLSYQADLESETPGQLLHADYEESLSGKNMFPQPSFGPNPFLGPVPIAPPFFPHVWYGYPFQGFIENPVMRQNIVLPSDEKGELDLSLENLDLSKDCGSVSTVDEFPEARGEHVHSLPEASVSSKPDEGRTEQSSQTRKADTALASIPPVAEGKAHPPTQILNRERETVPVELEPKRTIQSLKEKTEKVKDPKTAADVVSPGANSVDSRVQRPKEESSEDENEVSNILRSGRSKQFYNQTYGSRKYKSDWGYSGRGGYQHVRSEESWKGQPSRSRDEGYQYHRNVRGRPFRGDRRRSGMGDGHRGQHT
In short: as §1

OTUD5 = biological target: T5, OTUD5 (UniProt Q96G74)
T5 sequence (whole entry): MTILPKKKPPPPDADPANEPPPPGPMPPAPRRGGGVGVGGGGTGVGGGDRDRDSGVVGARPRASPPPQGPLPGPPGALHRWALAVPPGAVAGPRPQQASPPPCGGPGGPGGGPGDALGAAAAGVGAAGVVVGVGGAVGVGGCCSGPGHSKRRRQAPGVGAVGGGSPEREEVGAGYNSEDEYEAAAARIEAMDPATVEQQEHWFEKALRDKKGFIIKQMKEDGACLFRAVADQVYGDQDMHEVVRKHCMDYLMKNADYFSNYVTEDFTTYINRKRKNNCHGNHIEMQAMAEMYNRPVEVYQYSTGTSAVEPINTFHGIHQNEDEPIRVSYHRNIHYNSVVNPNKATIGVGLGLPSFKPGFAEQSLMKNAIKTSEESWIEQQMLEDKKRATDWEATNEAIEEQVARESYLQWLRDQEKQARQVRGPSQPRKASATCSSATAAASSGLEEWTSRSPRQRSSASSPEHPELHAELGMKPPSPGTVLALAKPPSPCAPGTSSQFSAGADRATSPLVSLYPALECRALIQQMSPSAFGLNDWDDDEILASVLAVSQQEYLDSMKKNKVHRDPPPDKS
In short: as §1

Measured: log2 ratio of Biotin-Ahx-Ub-VS probe labelling

Chain of EIF3F (O00303 whole entry): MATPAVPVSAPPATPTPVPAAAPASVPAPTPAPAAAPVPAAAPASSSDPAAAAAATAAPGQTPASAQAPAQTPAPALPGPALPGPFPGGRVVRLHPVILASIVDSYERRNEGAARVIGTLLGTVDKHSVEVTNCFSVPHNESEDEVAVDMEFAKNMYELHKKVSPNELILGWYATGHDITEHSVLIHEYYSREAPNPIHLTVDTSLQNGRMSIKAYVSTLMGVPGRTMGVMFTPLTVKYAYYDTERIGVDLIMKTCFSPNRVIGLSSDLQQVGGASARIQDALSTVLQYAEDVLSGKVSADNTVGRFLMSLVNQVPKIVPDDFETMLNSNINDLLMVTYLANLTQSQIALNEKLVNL
Chain of OTUB1 (Q96FW1 whole entry): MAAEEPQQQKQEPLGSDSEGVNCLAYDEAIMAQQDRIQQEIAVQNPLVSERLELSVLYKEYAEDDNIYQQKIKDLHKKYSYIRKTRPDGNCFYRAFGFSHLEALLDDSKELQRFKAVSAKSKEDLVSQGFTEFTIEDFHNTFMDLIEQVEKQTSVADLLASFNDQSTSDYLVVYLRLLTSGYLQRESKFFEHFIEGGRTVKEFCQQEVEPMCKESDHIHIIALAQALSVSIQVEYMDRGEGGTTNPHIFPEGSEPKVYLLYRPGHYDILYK
Chain of ATXN3 (P54252 whole entry): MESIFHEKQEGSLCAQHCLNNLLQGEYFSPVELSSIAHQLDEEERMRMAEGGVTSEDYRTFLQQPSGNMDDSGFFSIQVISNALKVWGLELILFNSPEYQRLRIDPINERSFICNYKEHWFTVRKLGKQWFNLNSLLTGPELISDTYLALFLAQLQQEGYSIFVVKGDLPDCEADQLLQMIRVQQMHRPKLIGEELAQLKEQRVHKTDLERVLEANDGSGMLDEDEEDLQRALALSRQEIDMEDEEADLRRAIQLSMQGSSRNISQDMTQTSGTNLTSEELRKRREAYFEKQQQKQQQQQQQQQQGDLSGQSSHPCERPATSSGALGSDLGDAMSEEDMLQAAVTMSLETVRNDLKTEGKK
Chain of EIF3H (O15372 whole entry): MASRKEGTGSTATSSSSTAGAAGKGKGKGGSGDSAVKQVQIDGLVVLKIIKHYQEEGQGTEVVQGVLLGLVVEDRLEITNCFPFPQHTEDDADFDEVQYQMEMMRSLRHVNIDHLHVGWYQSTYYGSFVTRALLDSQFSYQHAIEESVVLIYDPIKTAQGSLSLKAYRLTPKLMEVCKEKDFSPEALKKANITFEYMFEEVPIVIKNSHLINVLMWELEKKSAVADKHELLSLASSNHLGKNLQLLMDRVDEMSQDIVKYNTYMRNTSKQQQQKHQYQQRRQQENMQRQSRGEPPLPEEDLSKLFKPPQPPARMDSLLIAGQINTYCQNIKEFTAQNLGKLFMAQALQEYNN

Cc1noc(N2CCN(C(=O)CCl)CC2)n1.Cl
inactive: ALG13 -0.0651 | ATXN3 -0.811 | BAP1 -0.867 | EIF3F 0.106 | EIF3H -0.241 | FAM105A 0.317 | OTUB1 0.11 | OTUD4 -0.163 | OTUD5 -0.0833
